# Source: PubChem BioAssay (NCATS)
# Inconclusive results are not listed. A call without a number means that no potency is given here. Calls of active or inactive are those of the source. Calls follow the shape of the dose curve; as a rule, active = well fitted cell-killing curve with a large enough effect; inconclusive = small, poorly fitted or top-dose-only effect, or effect the other way; inactive = flat fitted curve, though single readings scatter.
# Tested on: SKOV3
# Assay: Primary qHTS to identify gynecologic anti-cancer compounds using libraries of approved drugs and bioactive compounds (AID 1345084); also: nearly all actives have a fitted effect of over 55% in size
# Settings: Gynecologic cancer cell panel viability, ATPlite luminescence, 48 h; series mostly up to 57.5 µM
# In short: (§1)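 Five-concentration response, 48 h; readout is ATP-driven luciferase luminescence.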
SMILES,Potency,"activity change, negative = cytotoxicity"
CC1CCC2(C)CCC3(C)C(=CCC4C5(C)CCC(O)C(C)(C(=O)O)C5CCC43C)C2C1C (stereo not drawn),inactive,
NC(N)=NCCC[C@H](NC(=O)c1sccc1NS(=O)(=O)c1cccc2nsnc12)C(=O)O,inactive,
CC[C@@H](C)[C@H](N)C(=O)N1Cc2ccccc2C1,inactive,
Cc1cc(-c2nncc3c(C(C)(C)C)c(OCc4ncnn4C)nn23)no1,inactive,
C/C=C/C=C/C(O)=C1/C(=O)[C@]2(C)C3/C(=C(O)/C=C/C=C/C)C(=O)C4(C)C1[C@]1(C)O[C@@]4(O)[C@@]3(C)O[C@@]12O,inactive,
C/C=C(/C)C(=O)O[C@H]1C[C@]2(C)O[C@@H]2[C@@H](OC(C)=O)[C@@]2(C)CC[C@@](O)(C(C)C)[C@H]12,inactive,
O=C(c1c2ccccc2cc2ccccc12)N1CCC(N2CCC[C@@H](C(=O)N3CCOCC3)C2)CC1,inactive,
C[C@]1(OC(=O)/C=C\c2ccc(O)cc2)C[C@@H](O)[C@]2(O)C=CO[C@@H](O[C@@H]3O[C@H](CO)[C@@H](O)[C@H](O)[C@H]3O)C12 (stereo partly drawn),inactive,
C[C@H]1CC[C@@]2(OC1)O[C@H]1CC3C4CC[C@H]5C[C@@H](O[C@@H]6O[C@H](CO)[C@H](O[C@@H]7O[C@H](CO)[C@@H](O)[C@H](O[C@@H]8OC[C@@H](O)[C@H](O)[C@H]8O)[C@H]7O[C@@H]7O[C@H](CO)[C@@H](O)[C@H](O)[C@H]7O)[C@H](O)[C@H]6O)[C@H](O)C[C@]5(C)C4=CC(=O)[C@]3(C)[C@H]1[C@@H]2C (stereo partly drawn),,0.679% [at 11.6 µM] (inactive)
COc1cc(C(=O)OCC2=CCC3C(C(=O)O)=COC(O[C@@H]4O[C@H](CO)[C@@H](O)[C@H](O)[C@H]4O)C23)ccc1O (stereo partly drawn),inactive,
C/C=C/C=C/C=C/C(=O)N(C)C(C(=O)NC(C)C(=O)N1CCCC1C(N)=O)C(C)C (stereo not drawn),inactive,
O=C(O)CC1CCC(c2ccc(-c3ccc(Nc4ccc(C(F)(F)F)nc4)cn3)cc2)CC1 (stereo not drawn),inactive,
C=CC(C)(O)CC/C=C(\C)C(=O)O[C@@H]1[C@@H](O)[C@H](OC(C)(C=C)CC/C=C(\C)C(=O)O[C@@H]2O[C@H](CO)[C@@H](O)[C@H](O)[C@H]2O)O[C@H](CO)[C@H]1OC(=O)/C(C)=C/CCC(C)(O)C=C (stereo partly drawn),,-0.696% [at 11.6 µM] (inactive)
C[C@@H]1O[C@@H](O[C@H]2[C@H](O)[C@@H](O[C@@H]3O[C@H](CO)[C@H](O)[C@H](O)[C@H]3O)[C@H](O[C@H]3CC[C@@]4(C)C(CC[C@]5(C)C4CC=C4[C@@H]6CC(C)(C)CC[C@]6(C(=O)O[C@@H]6O[C@H](CO)[C@@H](O)[C@H](O)[C@H]6O)CC[C@]45C)C3(C)C)O[C@@H]2C(=O)O)[C@H](O)[C@H](O)[C@H]1O (stereo partly drawn),,-3.61% [at 11.6 µM] (inactive)
O=C(O)Cc1cn([C@@H]2OC[C@@H](O[C@@H]3O[C@H](CO)[C@@H](O)[C@H](O)[C@H]3O)[C@H](O)[C@H]2O[C@@H]2O[C@H](CO)[C@@H](O)[C@H](O)[C@H]2O)c2ccccc12,inactive,
CCC(C)/C=C(C)/C=C/C(=O)C1CCC(O)C(C)(O)C1=O (stereo not drawn),inactive,
COc1cn(-c2ccc(-n3cccn3)cc2F)nc(-c2ccnn2-c2ccccc2)c1=O,inactive,
CCC1(O)CC2c3cc(OC)c(OC)cc3CCN2CC1CC(C)C (stereo not drawn),inactive,
CC(C)=C1C[C@@]2(C)C(=CC1=O)CC[C@@H](O)[C@@H]2C,inactive,
COC(=O)C(Cc1ccccc1)NC(=O)c1ccccc1 (stereo not drawn),inactive,
C/C(=C\CCC(C)C1CC(O)C2(C)C3CCC4C(C)(C)C(OC5OCC(O)C(O)C5O)CCC45CC35CC(O)C12C)C(=O)O (stereo not drawn),inactive,
CSCC1OC(n2cnc3c(=O)[nH]cnc32)C(O)C1O (stereo not drawn),inactive,
C[C@@H]1O[C@@H](O[C@H]2[C@H](OC(=O)[C@]34CCC(C)(C)C[C@H]3C3=CCC5[C@@]6(C)CC[C@H](O[C@@H]7O[C@H](CO[C@@H]8OC[C@H](O)[C@H](O)[C@H]8O)[C@@H](O)[C@H](O)[C@H]7O)C(C)(C)C6CC[C@@]5(C)[C@]3(C)C[C@H]4O)OC[C@@H](O)[C@@H]2O)[C@H](O)[C@H](O[C@@H]2OC[C@](O)(CO)[C@H]2O)[C@H]1O[C@@H]1OC[C@H](O)[C@H](O[C@@H]2OC[C@@H](O)[C@H](O)[C@H]2O)[C@H]1O (stereo partly drawn),,6.12% [at 6.55 µM] (inactive)
C[C@@H]1[C@H](O)[C@@H]2OC(=O)C3=C2[C@H](CCC3)[C@@]12C[C@@H](c1ccoc1)OC2=O,inactive,
C/C=C1/C[N+](C)([O-])C2Cc3c([nH]c4ccccc34)C(=O)CC1C2C(=O)OC (stereo not drawn),inactive,
COc1cc(O)cc(O[C@@H]2O[C@H](CO)[C@@H](O[C@@H]3OC[C@](O)(CO)[C@H]3O)[C@H](O)[C@H]2O)c1OC,inactive,

# Tested on: Tov-21-G
# Assay: as above
# Settings: Gynecologic cancer cell panel viability, ATPlite luminescence, 48 h; series mostly up to 57.5 µM
# In short: as §1
SMILES,Potency,"activity change, negative = cytotoxicity"
CC1(C)C[C@H](O)C[C@@]2(C)[C@H]1[C@H](O)C=C1COC(=O)[C@@]12O,inactive,
CC(=O)OC12CC(C)C(OC(=O)c3ccccc3)C1/C=C(/C)C(OC(=O)c1ccccc1)CC(=O)C(C)(C)/C=C/C(C)C2=O (stereo not drawn),inactive,
C/C=C(\C)C(=O)OC[C@H]1O[C@@H](O[C@H]2[C@@H](O[C@H]3O[C@H](COC(=O)/C(C)=C/C)[C@@H](O)[C@H](O)[C@H]3O[C@@H]3O[C@H](CO)[C@@H](O)[C@H](OC(=O)/C(C)=C/C)[C@H]3O)O[C@H](COC(=O)/C(C)=C/C)[C@@H](O)[C@@H]2O)[C@H](O)[C@@H](O)[C@@H]1O,,2.42% [at 11.6 µM] (inactive)
COc1ccc(C(=O)OC2C3C=COC(OC4OC(CO)C(O)C(O)C4O)C3C3(CO)OC23)cc1OC (stereo not drawn),inactive,
N#Cc1cccc(-c2nc(-c3cccnc3)no2)c1,inactive,
Cc1oc2nc3c(c(NC(=O)CN4CCCC4=O)c2c1C)CCCC3,inactive,
O=C(/C=C/c1ccc(O)c(O)c1)OC[C@H]1O[C@@H](OC2CCCCC2O)[C@H](O)[C@@H](O)[C@@H]1O (stereo partly drawn),inactive,
Cc1cccc(-c2nn3c(c2-c2ccnc4ccc(C(N)=O)cc24)CCC3)n1,inactive,
NC1=NC2(c3cc(NC(=O)c4ccc(F)cn4)ccc3F)COCC2CS1 (stereo not drawn),inactive,
CC(CNS(=O)(=O)C(C)C)c1ccc(-c2ccc(C#N)cc2)cc1 (stereo not drawn),inactive,
COC1CC(O[C@H]2CC[C@@]3(C)C(=CC[C@]4(O)C3[C@H](O)[C@@H](O)[C@]3(C)[C@@H]([C@H](C)O)CC[C@@]34O)C2)OC(C)C1OC1CC(OC)C(OC2CC(OC)C(OC3OC(C)C(OC4OC(CO)C(O)C(O)C4O)C(OC)C3O)C(C)O2)C(C)O1 (stereo partly drawn),,-0.0649% [at 11.6 µM] (inactive)
CC1CCC2(C)CCC3(C)C(=CCC4C5(C)CCC(O)C(C)(C(=O)O)C5CCC43C)C2C1C (stereo not drawn),inactive,
NC(N)=NCCC[C@H](NC(=O)c1sccc1NS(=O)(=O)c1cccc2nsnc12)C(=O)O,inactive,
CC[C@@H](C)[C@H](N)C(=O)N1Cc2ccccc2C1,inactive,
Cc1cc(-c2nncc3c(C(C)(C)C)c(OCc4ncnn4C)nn23)no1,inactive,
C/C=C/C=C/C(O)=C1/C(=O)[C@]2(C)C3/C(=C(O)/C=C/C=C/C)C(=O)C4(C)C1[C@]1(C)O[C@@]4(O)[C@@]3(C)O[C@@]12O,inactive,
C/C=C(/C)C(=O)O[C@H]1C[C@]2(C)O[C@@H]2[C@@H](OC(C)=O)[C@@]2(C)CC[C@@](O)(C(C)C)[C@H]12,inactive,
O=C(c1c2ccccc2cc2ccccc12)N1CCC(N2CCC[C@@H](C(=O)N3CCOCC3)C2)CC1,inactive,
C[C@]1(OC(=O)/C=C\c2ccc(O)cc2)C[C@@H](O)[C@]2(O)C=CO[C@@H](O[C@@H]3O[C@H](CO)[C@@H](O)[C@H](O)[C@H]3O)C12 (stereo partly drawn),inactive,
C[C@H]1CC[C@@]2(OC1)O[C@H]1CC3C4CC[C@H]5C[C@@H](O[C@@H]6O[C@H](CO)[C@H](O[C@@H]7O[C@H](CO)[C@@H](O)[C@H](O[C@@H]8OC[C@@H](O)[C@H](O)[C@H]8O)[C@H]7O[C@@H]7O[C@H](CO)[C@@H](O)[C@H](O)[C@H]7O)[C@H](O)[C@H]6O)[C@H](O)C[C@]5(C)C4=CC(=O)[C@]3(C)[C@H]1[C@@H]2C (stereo partly drawn),,-4.82% [at 11.6 µM] (inactive)
COc1cc(C(=O)OCC2=CCC3C(C(=O)O)=COC(O[C@@H]4O[C@H](CO)[C@@H](O)[C@H](O)[C@H]4O)C23)ccc1O (stereo partly drawn),inactive,
C/C=C/C=C/C=C/C(=O)N(C)C(C(=O)NC(C)C(=O)N1CCCC1C(N)=O)C(C)C (stereo not drawn),inactive,
O=C(O)CC1CCC(c2ccc(-c3ccc(Nc4ccc(C(F)(F)F)nc4)cn3)cc2)CC1 (stereo not drawn),inactive,
C=CC(C)(O)CC/C=C(\C)C(=O)O[C@@H]1[C@@H](O)[C@H](OC(C)(C=C)CC/C=C(\C)C(=O)O[C@@H]2O[C@H](CO)[C@@H](O)[C@H](O)[C@H]2O)O[C@H](CO)[C@H]1OC(=O)/C(C)=C/CCC(C)(O)C=C (stereo partly drawn),,0.188% [at 11.6 µM] (inactive)
C[C@@H]1O[C@@H](O[C@H]2[C@H](O)[C@@H](O[C@@H]3O[C@H](CO)[C@H](O)[C@H](O)[C@H]3O)[C@H](O[C@H]3CC[C@@]4(C)C(CC[C@]5(C)C4CC=C4[C@@H]6CC(C)(C)CC[C@]6(C(=O)O[C@@H]6O[C@H](CO)[C@@H](O)[C@H](O)[C@H]6O)CC[C@]45C)C3(C)C)O[C@@H]2C(=O)O)[C@H](O)[C@H](O)[C@H]1O (stereo partly drawn),,8.52% [at 11.6 µM] (inactive)
O=C(O)Cc1cn([C@@H]2OC[C@@H](O[C@@H]3O[C@H](CO)[C@@H](O)[C@H](O)[C@H]3O)[C@H](O)[C@H]2O[C@@H]2O[C@H](CO)[C@@H](O)[C@H](O)[C@H]2O)c2ccccc12,inactive,
CCC(C)/C=C(C)/C=C/C(=O)C1CCC(O)C(C)(O)C1=O (stereo not drawn),inactive,
